# Measured values taken from PubChem BioAssay.
# Activity calls are given as the source filed them. Unless noted, the rule behind the calls is not given here.
# How the values were obtained:
# [1] = anti-His antibody binders, primary screen, artefact control for SMM control protein annotation, biochemical, small-molecule microarray, 635 nm fluorescence (AID 1128); details: anti-His Alexa647 antibody binding, higher = more signal;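 note: score merges feature fluorescence with signal-to-noise for each printed compound spot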
# [2] = test system: Human papillomavirus type 1a E7 protein (residues 1-88); assay: HPV1a E7 small-molecule binders, primary screen, biochemical, small-molecule microarray, residues 1-88, 635 nm (AID 1129); details: small-molecule microarray binding, fluorescence 635 nm; higher = more signal
# [3] = target: Focal adhesion kinase 1 (Homo sapiens) (UniProt Q05397); assay: small-molecule microarray binders of FAK, primary screen, biochemical, 635/667 nm fluorescence, BSA, DTT (AID 1130); details: PTK2 binding, 635 nm fluorescence, higher = more signal;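 note: composite of spot emission at 667 nm and signal to noise over triplicate slides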
# [4] = test system: Fibrinogen (Alexa647-labelled); assay: fibrinogen binders on compound microarrays, profiling panel, artefact control for SMM control-protein annotation, biochemical, small-molecule microarray, 635/667 nm fluorescence (AID 1131); details: fibrinogen-A647 binding fluorescence, higher = more signal;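 note: z-score merges 667 nm fluorescence with per-spot signal-to-noise over triplicate slides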
# [5] = target: Follistatin (Homo sapiens) (UniProt P19883); assay: follistatin binders on small-molecule microarrays, primary screen, biochemical, small-molecule microarray, 635/667 nm fluorescence (AID 1132); details: FST binding, 635 nm fluorescence, higher = more signal
# [6] = target: Fibroblast growth factor 2 (Homo sapiens) (UniProt P09038); assay: FGF2 binders on small-molecule microarrays, primary screen, biochemical, small-molecule microarray, 635/667 nm fluorescence (AID 1133); details: small-molecule microarray binding, FGF2, fluorescence 635/667; higher = more signal
# [7] = mitochondrial membrane potential change in A549 cells, profiling panel, cell-based, JC-1 fluorescence, basal, 24 h, 100 nL (AID 1138); details: higher = more signal;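 note: A549 lung adenocarcinoma cells under basal conditions with no added stimulus; test concentration not given here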
# Lefty1 = Lefty1 binders on small-molecule microarrays, primary screen, biochemical, small-molecule microarray, 635/667 nm fluorescence (AID 1139); details: small-molecule microarray binding, fluorescence 635/667; higher = more signal
# [8] = test system: wheat germ agglutinin (Triticum aestivum), Alexa647-labelled; assay: wheat germ agglutinin binders on compound microarrays, profiling panel, artefact control for SMM control-protein annotation, biochemical, small-molecule microarray, 635/667 nm fluorescence (AID 1140); details: WGA-A647 binding, 635 nm fluorescence, higher = more signal;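 note: score merges 667 nm feature emission with signal to noise over triplicate slides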
# [9] = target: Luciferin 4-monooxygenase (Photinus pyralis) (UniProt P08659); assay: firefly luciferase enzyme inhibitors, primary screen, biochemical, luminescence, purified enzyme, 2006 set (AID 1141); details: SteadyGlo luminescence, 30 min, higher = more signal, called active from +8 up or from −8 down;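 note: cell-free assay with purified firefly luciferase at 100 ng per well in PBS; test concentration not given here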
# [10] = test system: Wnt5a (protein binding on small-molecule microarray); assay: Wnt5a binders on small-molecule microarray, primary screen, biophysical, 635/667 nm fluorescence (AID 1142); details: 635 nm fluorescence, higher = more signal;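 note: fluorescence read at 667 nm with signal to noise per printed feature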
# [11] = cell viability in Huh7 cells, primary screen, cytotoxicity control for HCV replication inhibitor project, CellTiter-Glo luminescence, basal, 48 h (AID 1143); details: Huh7 HCV replicon, higher = more signal, called active from +8 up or from −8 down;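 note: Huh7 hepatoma cells carrying a hepatitis C replication reporter with no stimulus; test concentration not given here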
# [12] = P. aeruginosa biofilm formation inhibitors, primary screen, PAO1 strain, BacTiter-Glo luminescence, LB-PBS (AID 1144); details: 12 h, higher = more signal
# [13] = CREB reporter modulators without forskolin, primary screen, cell-based, PC12, CRE-LacZ reporter, unstimulated (AID 1145); details: no forskolin, luminescence, 4.5 h, higher = more signal, called active from +8 up or from −8 down
# [14] = CREB reporter modulators under forskolin, primary screen, cell-based, PC12, CRE-LacZ reporter, forskolin-stimulated (AID 1146); details: luminescence, 4.5 h, higher = more signal, called active from +8 up or from −8 down;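 note: PC12 cells with 6xCRE LacZ reporter stimulated by forskolin 10 µM; beta-galactosidase reporter signal reflecting CREB driven transcription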
# [15] = target: Streptavidin (Streptomyces avidinii) (UniProt P22629); assay: streptavidin binders on small-molecule microarray, primary screen, artefact control for SMM compound annotation, biophysical, 635/667 nm fluorescence (AID 1147); details: streptavidin binding, higher = more signal;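 note: signal reflects streptavidin binding to arrayed compounds as a control protein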
# [16] = small-molecule binders of probe aInhba, primary screen, biochemical, small-molecule microarray, 635/667 nm fluorescence (AID 1148); details: higher = more signal;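 note: score merges 667nm spot fluorescence with signal-to-noise for antibody binding to printed compounds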
# Torsin-1A (Homo sapiens) [17] = target: Torsin-1A (Homo sapiens) (UniProt O14656); assay: torsin A binders from cell lysate, primary screen, small-molecule microarray, wild-type, 635/667 nm (AID 1149); details: COS7 hTOR1A-WT lysate, 635 nm fluorescence, higher = more signal
# Torsin-1A (Homo sapiens) [18] = target: Torsin-1A (Homo sapiens) (UniProt O14656); assay: small-molecule binders of mutant TOR1A in lysate, primary screen, cell lysate, small-molecule microarray, COS7 lysate, 635/667 nm fluorescence (AID 1150); details: COS7 hTOR1A mutant lysate, 635 nm fluorescence, higher = more signal;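 note: score pools 667 nm emission and signal to noise measuring lysate protein binding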
# [19] = test system: Sonic hedgehog protein (Shh); assay: small-molecule binders of Shh protein, primary screen, biochemical, small-molecule microarray, 635/667 nm fluorescence (AID 1151); details: small-molecule microarray binding, 635 nm fluorescence; higher = more signal;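 note: Shh protein binding to compounds spotted on small-molecule microarray slides; score combines spot fluorescence intensity with signal-to-noise across triplicate slides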
# Sequence of Follistatin (Homo sapiens) (P19883 whole entry, looked up): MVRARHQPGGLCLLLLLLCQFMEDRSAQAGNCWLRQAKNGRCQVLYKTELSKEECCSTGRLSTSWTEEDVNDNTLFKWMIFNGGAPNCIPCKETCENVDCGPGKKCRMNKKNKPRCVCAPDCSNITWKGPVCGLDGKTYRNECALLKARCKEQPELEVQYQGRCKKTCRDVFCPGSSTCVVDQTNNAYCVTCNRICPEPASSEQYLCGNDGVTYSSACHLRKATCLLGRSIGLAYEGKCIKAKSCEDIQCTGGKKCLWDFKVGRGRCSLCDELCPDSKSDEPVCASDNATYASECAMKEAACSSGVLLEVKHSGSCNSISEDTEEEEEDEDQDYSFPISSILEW
# Sequence of Streptavidin (Streptomyces avidinii) (P22629 whole entry, looked up): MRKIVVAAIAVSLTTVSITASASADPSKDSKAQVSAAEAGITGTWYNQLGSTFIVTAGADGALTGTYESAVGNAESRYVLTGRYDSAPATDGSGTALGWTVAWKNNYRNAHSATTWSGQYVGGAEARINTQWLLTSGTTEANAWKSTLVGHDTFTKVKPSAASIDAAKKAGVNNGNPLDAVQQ
# Sequence of Luciferin 4-monooxygenase (Photinus pyralis) (P08659 whole entry, looked up): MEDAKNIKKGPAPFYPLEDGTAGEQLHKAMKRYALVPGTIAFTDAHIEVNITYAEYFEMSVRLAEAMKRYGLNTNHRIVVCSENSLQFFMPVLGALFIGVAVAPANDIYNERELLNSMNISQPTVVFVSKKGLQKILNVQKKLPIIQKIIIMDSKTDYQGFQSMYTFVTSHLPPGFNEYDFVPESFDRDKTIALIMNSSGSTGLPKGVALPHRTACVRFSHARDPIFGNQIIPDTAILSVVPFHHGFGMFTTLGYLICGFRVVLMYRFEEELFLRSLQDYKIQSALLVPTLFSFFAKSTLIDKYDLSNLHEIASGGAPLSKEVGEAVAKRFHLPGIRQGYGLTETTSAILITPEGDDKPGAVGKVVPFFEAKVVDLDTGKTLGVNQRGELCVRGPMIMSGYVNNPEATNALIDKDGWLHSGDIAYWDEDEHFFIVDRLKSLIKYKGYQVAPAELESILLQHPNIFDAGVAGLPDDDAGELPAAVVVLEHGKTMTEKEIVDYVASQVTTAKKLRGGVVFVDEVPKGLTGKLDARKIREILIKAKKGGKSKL
# Sequence of Focal adhesion kinase 1 (Homo sapiens) (Q05397 whole entry, looked up): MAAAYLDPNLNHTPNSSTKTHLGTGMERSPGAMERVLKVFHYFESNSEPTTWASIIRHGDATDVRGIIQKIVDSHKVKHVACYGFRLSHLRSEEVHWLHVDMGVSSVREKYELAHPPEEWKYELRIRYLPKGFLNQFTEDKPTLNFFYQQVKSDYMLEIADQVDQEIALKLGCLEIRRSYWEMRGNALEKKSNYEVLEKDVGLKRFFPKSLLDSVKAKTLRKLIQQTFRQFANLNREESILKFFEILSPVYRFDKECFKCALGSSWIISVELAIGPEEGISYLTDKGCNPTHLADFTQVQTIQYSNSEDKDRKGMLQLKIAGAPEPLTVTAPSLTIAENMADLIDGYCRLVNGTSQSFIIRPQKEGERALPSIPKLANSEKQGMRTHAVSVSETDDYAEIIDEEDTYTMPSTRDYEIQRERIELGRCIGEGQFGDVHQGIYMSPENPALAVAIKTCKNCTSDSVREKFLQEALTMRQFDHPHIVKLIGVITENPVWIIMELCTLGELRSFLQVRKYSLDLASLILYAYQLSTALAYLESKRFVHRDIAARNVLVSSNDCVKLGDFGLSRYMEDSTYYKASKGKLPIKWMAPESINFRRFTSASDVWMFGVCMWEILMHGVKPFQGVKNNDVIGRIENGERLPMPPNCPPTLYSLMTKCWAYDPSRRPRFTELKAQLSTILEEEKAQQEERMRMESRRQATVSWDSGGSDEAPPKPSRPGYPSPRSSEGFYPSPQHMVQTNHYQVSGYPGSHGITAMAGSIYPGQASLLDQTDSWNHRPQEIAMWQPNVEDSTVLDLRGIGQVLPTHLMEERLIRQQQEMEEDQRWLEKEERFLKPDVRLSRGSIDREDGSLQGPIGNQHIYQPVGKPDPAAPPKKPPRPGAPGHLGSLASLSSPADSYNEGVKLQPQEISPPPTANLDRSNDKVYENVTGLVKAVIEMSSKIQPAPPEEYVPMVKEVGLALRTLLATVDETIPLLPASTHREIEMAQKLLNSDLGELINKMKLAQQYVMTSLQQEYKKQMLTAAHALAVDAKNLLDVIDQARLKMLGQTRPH
# Sequence of Fibroblast growth factor 2 (Homo sapiens) (P09038 whole entry, looked up): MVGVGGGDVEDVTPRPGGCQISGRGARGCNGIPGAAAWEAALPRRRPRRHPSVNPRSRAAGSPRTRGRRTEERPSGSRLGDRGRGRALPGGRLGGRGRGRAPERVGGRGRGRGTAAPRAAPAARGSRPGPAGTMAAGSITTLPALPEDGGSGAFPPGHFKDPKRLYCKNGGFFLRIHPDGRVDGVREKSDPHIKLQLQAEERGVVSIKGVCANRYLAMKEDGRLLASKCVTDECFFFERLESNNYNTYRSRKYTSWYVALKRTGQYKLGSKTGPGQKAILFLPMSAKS
# Sequence of Torsin-1A (Homo sapiens) (O14656 whole entry, looked up): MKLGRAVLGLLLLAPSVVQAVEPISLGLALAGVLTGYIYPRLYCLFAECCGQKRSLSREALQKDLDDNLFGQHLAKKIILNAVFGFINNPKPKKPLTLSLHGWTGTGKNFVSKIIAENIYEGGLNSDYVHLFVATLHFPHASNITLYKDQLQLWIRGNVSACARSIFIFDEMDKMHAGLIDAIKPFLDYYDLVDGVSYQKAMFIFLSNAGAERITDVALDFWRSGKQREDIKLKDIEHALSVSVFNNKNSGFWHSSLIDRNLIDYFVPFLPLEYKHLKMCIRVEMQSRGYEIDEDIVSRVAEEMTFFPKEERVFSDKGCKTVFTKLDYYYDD
SMILES,composite z-score [1],composite z-score [2],composite z-score [3],composite z-score [4],composite z-score [5],composite z-score [6],z-score [7],composite z-score (Lefty1),composite z-score [8],z-score [9],composite z-score [10],z-score [11],z-score [12],z-score [13],z-score [14],composite z-score [15],composite z-score [16],composite z-score (Torsin-1A (Homo sapiens) [17]),composite z-score (Torsin-1A (Homo sapiens) [18]),composite z-score [19]
C=C[C@H]1C(C(=O)OCC)=CC[C@@H](c2ccccc2)N1S(=O)(=O)c1ccc(C)cc1,1.53,1.22,0.736,0.964,1.2,0.0703,3.33,0.325,0.677,0.26 (inactive),0.197,-4.68 (inactive),-0.376 (inactive),-0.0137 (inactive),0.299 (inactive),0.767,0.13,0.683,0.508,0.056
Cc1ccc(S[C@]2(C(=O)O)CC(=O)N(C3CCCCC3)[C@@H]2c2ccc(CO)cc2I)cc1,0.96,1.22,-0.155,0.745,1.19,0.101,-0.996,-0.163,0.89,0.453 (inactive),0.0473,-0.541 (inactive),-0.64 (inactive),-0.269 (inactive),2.76 (inactive),1.43,0.239,0.222,0.919,-0.342
COc1ccc([Si](C)(C)[C@@H]2[C@@H](CCO)O[C@]3(C(=O)N(Cc4ccccc4)c4ccc(N5CCOC5=O)cc43)[C@H]2C)cc1,0.515,1.11,-0.0211,0.661,0.36,0.19,-0.771,0.49,0.896,0.6 (inactive),0.0035,-5.88 (inactive),-1.37 (inactive),3.23 (inactive),-0.205 (inactive),0.242,-0.016,0.151,0.817,1.39
CC(C)C(O)C1C=CC2C(=O)N(c3ccccc3)C(=O)C2N1Nc1ccccc1 (stereo not given),0.331,1.29,0.463,1.05,0.986,-0.11,0.0126,0.63,1.14,0.172 (inactive),0.271,-3.03 (inactive),-1.35 (inactive),0.819 (inactive),0.418 (inactive),0.874,0.0756,0.64,0.923,1.04
C#Cc1cc2ccccc2oc1=O,-0.314,-0.451,-0.393,-1.03,-2.22,-1.39,-1.14,-1.58,-1.12,-2.39 (inactive),-0.365,-0.692 (inactive),0.534 (inactive),0.136 (inactive),6.19 (inactive),-1.47,-0.149,0.173,-0.539,-1.45
COC(=O)C1=CC(CCCO)=CC(c2cccs2)N(C)C=C1C(=O)OC (stereo not given),0.15,-0.5,0.143,-0.198,-0.344,-0.498,0.0963,-0.307,0.507,-0.674 (inactive),-0.149,-0.786 (inactive),0.321 (inactive),-0.285 (inactive),-0.217 (inactive),0.0877,0.0485,-0.186,1.04,-0.369
C=C(COC)/C(=C/C[C@H](OC(=O)c1ccncc1)c1ccc(CO)o1)c1cnc2ccccc2c1,0.283,1.15,0.382,0.271,1.25,0.222,0.818,1.57,0.734,-1.72 (inactive),0.304,0.114 (inactive),-0.268 (inactive),0.303 (inactive),-0.499 (inactive),1.16,-0.0933,0.299,0.732,2.07
COCCOC(=O)N1C(=O)[C@@]2(c3ccccc31)[C@H](c1ccc(O)cc1)N1[C@H](c3ccccc3)[C@H](c3ccccc3)OC(=O)[C@H]1[C@@H]2C(=O)N1CCN(c2ncccn2)CC1,0.682,1.14,0.666,0.244,1.04,1.43,-0.727,0.806,0.026,0.504 (inactive),0.019,-3.19 (inactive),0.109 (inactive),-0.598 (inactive),1.09 (inactive),-0.0184,0.361,0.432,0.997,1.4
O=C(NCCN1CCOCC1)[C@@H]1c2ccccc2C(=O)N(Cc2ccccc2Cl)[C@H]1c1ccc(CO)cc1,-1.29,-0.867,0.0685,-0.542,-0.163,-0.976,1.79,-1.19,0.0616,0.645 (inactive),-0.38,-0.276 (inactive),0.11 (inactive),-0.295 (inactive),-0.6 (inactive),-0.831,-0.32,-0.826,1.23,-1.07
CCCCCCCCCC(O)C1C=CC2C(=O)N(c3ccccc3)C(=O)C2N1Nc1cc(OC)c(OC)c(OC)c1 (stereo not given),0.374,0.675,0.636,0.585,0.0214,-1.09,-0.512,-0.312,0.172,-1.96 (inactive),-0.128,-4.06 (inactive),0.123 (inactive),0.815 (inactive),-0.262 (inactive),0.581,-0.0334,-1.45,-0.241,-0.511
